Screening results: PubChem, National Center for Advancing Translational Sciences (NCATS)
Pf Dd2 inh – inhibitors of Plasmodium falciparum Dd2 growth | P. falciparum Dd2 growth, SYBR Green, 72 h | Potency, µM (highest dose often 28.9 µM), for the others: top-dose activity, negative = inhibition, actives largely listed as inhibitors | actives 4.3% (n = 120,000) | AID 1347417; active = well fitted inhibition curve with a large enough effect;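 also: plate controls were DMSO vehicle for no effect and reference drug for full effect; nearly all actives have a fitted effect of over 65% in size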
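Infected erythrocytes (Dd2, 0.3% parasitemia, 2.5% hematocrit final) are added to compound in RPMI-1640/Albumax II medium, grown 72 h at 37C in low oxygen, then lysed with saponin/Triton-X containing SYBR Green and read by fluorescence.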
Active calls of the source: *; i = inactive; ! = a repeat was not active; [ ] = another dose, or the depositor's remark. Shown is part of a subset that was picked to be rich in hits. Potency is read from the fitted curve at half-maximal effect.

SMILES	Pf Dd2 inh
COc1ccc(OC2CN(S(=O)(=O)c3c(C)noc3C)C2)cc1	10.1%
CC1CCCN1c1ncnc2c1CN(c1cccnc1)C(=O)CN2C (stereo not given)	-2.8%[44.1 µM]
Cc1ccc(CNS(=O)(=O)c2cc(Br)cc3c2N(C(=O)C2CC2)CC3)cc1	-1.2%
CN(CCCN1CCOCC1)Cc1nc(-c2cccs2)no1	-23.4%
CCOC(=O)c1ccc(N2C(=O)c3n[nH]c(C)c3C2c2ccc(C(C)C)cc2)cc1 (stereo not given)	-19.0%
CN1CCN(c2nc3c(c(=O)[nH]2)CCN(Cc2ccc(Cl)c(F)c2)CC3)CC1	i[5.79 µM]
Brc1ccc(CN2CCC(c3nc4ccncc4[nH]3)C2)cc1 (stereo not given)	10µM*!
Cc1ccc(-c2noc([C@@H]3CCCN3C(=O)Cc3ccccc3Cl)n2)cc1	i
CNC(=O)c1ccc2c(c1)C1(CCN(CC3CC3)C1)CN2Cc1ccccc1 (stereo not given)	79.5%[44.1 µM]
Cc1ccc(C(=O)N2CCCC(N)CC2)cc1N1CCNC1=O (stereo not given)	-11.5%
CC(=O)N1CCc2c(sc3c2c(=O)n(CCc2ccccc2)c(=O)n3Cc2ccccc2C)C1	7.94µM*
COCCCNC(=O)CCN(CC(C)C)C(=O)c1cc(C)oc1C	5.6%
Cc1noc(-c2cn(C3CCN(C(=O)c4ccc(F)cc4)C3)nn2)n1 (stereo not given)	i
CCOc1ccc2c(n1)CCN(C(=O)Cc1cccc(C)c1)C2	10µM*
Cc1ccc(NC(=O)CCS(=O)(=O)c2cc(Br)cc3c2N(C(=O)C2CC2)CC3)cc1	1µM*
N#Cc1ccc(CN2CCCCCCNC(=O)CC2c2ccccc2)cc1 (stereo not given)	i
O=C1COc2ccc(S(=O)(=O)N3CCCn4nc(CO)cc4C3)cc2N1	-10.0%
O=C(c1cc(F)ccc1F)N1CC(c2nc(CCc3ccccc3)no2)C1	-13.2%
CNC(=O)[C@@H]1CN(C(=O)c2ccc(C)c(F)c2)C[C@H]1COC	11.1%
CCC(=O)N1CC(=O)Nc2ccc(C)cc2C1c1ccc(F)cc1 (stereo not given)	2.3%
Cc1ccc2c(=O)c(C(=O)c3cccc(Cl)c3)cn(CC(=O)NCc3ccc(F)cc3)c2n1	-7.3%
C[S+](=O)([O-])N1CC2(CCN(C3COC3)CC2)Cc2ccccc21	9.9%
COCCN1C(=O)CO[C@H]2CN(C3CCN(C(C)=O)CC3)C[C@H]21	-10.8%[44.1 µM]
COCCN1C(=O)CC[C@@]2(C(=O)N3CCOCC3)CCCC[C@H]12	21.0%
O=C1CCC(C(=O)N2CCc3nc(-c4cccc(F)c4)[nH]c3C2)NC(=O)N1 (stereo not given)	-10.0%
SMILES	Pf Dd2 inh
CN1c2cc(C(=O)NCc3cccc(Cl)c3)ccc2C(=O)N2CCCCCC21 (stereo not given)	i
CC(C)CC1=NC2(CCN(C(=O)c3cccc(N(C)C)c3)CC2)C(=O)N1	-2.4%
CCc1cn(C[C@H](NC2CCOCC2)C(=O)O)c(=O)[nH]c1=O	14.4%[44.1 µM]
COc1ccc(C(=O)NCCC2CCN(C(=O)Nc3cc(F)ccc3F)CC2)cc1OC	-15.9%
CC(C)c1noc(-c2cccn3c(CNC(=O)c4cccc5[nH]ccc45)nnc23)n1	-17.9%
CCOC(=O)COc1ccc(C2C(C(=O)OC)=C(C)NC3=C2C(=O)c2ccccc23)cc1Cl (stereo not given)	-6.2%
Cn1ccc(C(=O)NCc2nnc3n2C(C(=O)NCC2CC2)CC3)n1 (stereo not given)	-8.0%
O=C1NCCCCCN(C(=O)Nc2ccccc2)[C@H]2CCCC[C@@H]12	-14.6%
CC1=C[C@@H](CNC(=O)C2CCCCC2)[C@H](C(C)C)C[C@H]1Cc1nc2ccc(C)cc2[nH]1	11.2µM*
COc1cc2c(cc1OC)C(CNC(=O)C1CCCC1)N(C(=O)Nc1cccc(C)c1)CC2 (stereo not given)	11.2µM*
NC(=O)N1CCCC(C(=O)N2CCN(Cc3cccc(O)c3)CC2)C1 (stereo not given)	8.4%
Cc1cccc(N2CCN(c3nc4ccccc4c4nnc(C)n34)CC2)c1C	0.891µM*
COc1ccc(-c2nc(C)nc3c2CCN(CC2CCCCC2)CC3)cc1	i
COc1ccc(CNC(=O)c2c(OCC3CC3)cc(=O)n3c2CCOCC3)cc1	-12.0%
COc1ccc2c(c1)CCc1sc(NC(=O)c3cccc(Br)c3)nc1-2	-16.3%
COC(=O)N1CCC2(C1)C(=NC1CCCCC1)NC(=O)N2c1cccc(OC)c1 (stereo not given)	4.5%
Cc1cccc(CNC(=O)Cn2c(-c3cccs3)cc3ccccc32)c1	11.2µM*
COC[C@@H]1CN(Cc2cnn(C)c2)C[C@H]1c1ccncc1	11.1%
Cn1nnnc1SCCNCc1ccc(F)cc1	-15.2%
Cc1noc(-c2cccc(F)c2)c1C(=O)NCc1cccc(Cl)c1	i
O=C(NCc1ccc2c(c1)CCN2C(=O)c1ccc(F)cc1)c1ccco1	2.82µM*
CCOc1ccc(CCNC(=O)c2ccc(-n3c(C)cc4c3CCCC4)cc2)cc1OCC	7.94µM*
Cc1cccc(OCCc2noc(C3CCCNC3)n2)c1 (stereo not given)	5.01µM*
Cc1noc(CN2CCN(c3nc(N)nc4c3CCC4)CC(O)C2)n1 (stereo not given)	2.8%
O=C(NCc1ccco1)c1cccc2c1CCN2C(=O)Nc1ccc(F)cc1	-2.4%
SMILES	Pf Dd2 inh
CCN1c2cc(C(=O)NCc3ccc(C(C)C)cc3)ccc2C(=O)N2CCCCCC21 (stereo not given)	11.2µM*
O=C(CCc1nnn2c1CN(S(=O)(=O)c1ccc(F)cc1)CC2)N1CCOCC1	-11.7%
Cc1ccc(Nc2c(-c3ccc(N4CCOCC4)cc3)nc3cccc(C)n23)cc1	-17.6%
CCOc1ccc(C2Cn3nnc(-c4nc(-c5cccnc5)no4)c3CO2)cc1 (stereo not given)	-5.2%
O=C(NCCc1ccccc1)[C@@H]1COCC(=O)N1Cc1ccc(F)cc1	12.3%
CC(C)NC(=O)N1CCC(CCOc2ccccc2F)C1 (stereo not given)	i
CCOc1ccc(CNC(=O)CCC(=O)N2CC3CCCN3c3ccccc32)cc1 (stereo not given)	12.6µM*
CCCCN(CCCC)S(=O)(=O)c1ccc2oc(C(=O)NCc3ccc(C)cc3)c(C)c2c1	8.91µM*
O=S(=O)(c1ccccc1)c1nnn2c1nc(N1CCOCC1)c1ccccc12	4.9%
O=C(Cn1ccn2nc(-c3ccccc3)c(CO)c2c1=O)Nc1ccc2c(c1)OCO2	-5.3%
COc1ccc(CN2CC3(CCN(C(=O)Nc4ccccc4)CC3)C2=O)cc1	-7.1%
COc1ccc(OC)c(NC(=O)c2noc3c2CCCC3)c1	-13.7%
CN(Cc1cccc(OC(F)(F)F)c1)Cc1ccccc1C(F)(F)F	14.9%
CCOC(=O)c1[nH]c(=O)[nH]c1C1CC(=O)Nc2c1cnn2C(CC)CC (stereo not given)	0.4%
CCOCCOC1CCN(C(=O)Nc2ccccc2)CC1	6.1%
O=C1NC2(CCN(C(=O)c3ccc(Cl)cc3)CC2)Oc2ccccc21	6.6%
